This note sets out measurements from PubChem BioAssay (NCATS).

Inconclusive results are not listed. Values without a mark were called inactive. Calls of active or inactive are those of the source. Calls come from the whole dose curve; as a rule, active = well fitted inhibition curve with a large enough effect; inconclusive = small, poorly fitted or top-dose-only effect; inactive = no such curve, though single readings can be large or run the other way. Where a SMILES comes first, the peptide text is derived from it. [ ]: non-standard residue; d: D form. PhLac = O=C(O)[CH](O)Cc1ccccc1; NMeV = CN[CH](C(=O)O)C(C)C

In assay [1] the test system is Zika virus NS2B-NS3 protease (unlinked complex). The assay is described as follows: Primary screen GU Rhodamine qHTS for Zika virus inhibitors: Unlinked NS2B-NS3 protease assay (AID 1347159). Note: nearly all actives have a fitted effect of over 60% in size. The method, boiled down:
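Compounds, tested up to 114 microM, were incubated for 15 minutes with 25 nM unlinked NS2B-NS3 protease at pH 8.0. Cleavage of 1.5 microM Rhodamine110 substrate was then followed by fluorescence for 15 minutes.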

The subject of assay [2] is Zika virus NS2B-NS3 protease (linked construct). The assay is described as follows: Primary screen NINDS Rhodamine qHTS for Zika virus inhibitors (AID 1347160). Note: nearly all actives have a fitted effect of over 55% in size. In a few lines: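 Percent inhibition, normalized to uninhibited and enzyme-free controls, is fitted to a 4-parameter Hill equation. Fluorescence change comes from a 15-min cleavage of 1.5 microM bis-peptide Rhodamine110 substrate by 25 nM linked NS2B-NS3 at room temperature.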
% is set by controls: 0 for no effect and ±100 for the full control effect; potency is the fitted concentration of half-maximal effect.

`COc1ccc2c3c1O[C@H]1C[C@@H](O)C=C[C@@]31CCN(C)C2`: the Potency entry in assay [1] and in assay [2] was “inactive” throughout.

`CC(=O)O[C@H]1[C@H](C)[C@@H](O)[C@H]2[C@@H]1C=C(C(=O)O)[C@H]1C[C@@H]3[C@H]([C@H]21)[C@H]1C(=O)O[C@@H]2CC[C@@]3(C)O[C@]1(O)[C@@H]2C`: the Potency entry in assay [1] and in assay [2] was “inactive” each time.

Consider `OC[C@H]1O[C@@H](Oc2cc(O)cc(/C=C/c3ccc(O)cc3)c2)[C@H](O)[C@@H](O)[C@@H]1O`, for which the Potency result in assay [1] and in assay [2] was “inactive” throughout.

As for `COC(=O)[C@]12C(=O)C(C)=C(O)[C@@]1(C)C(C)=CC1[C@@]34CC[C@@H](OC(C)=O)C(C)(C)C3[C@H](C[C@]12C)OC4=O` (some centres undefined), the Potency result in assay [1] and in assay [2] was “inactive” in each case.

`O=C(CCO[C@@H]1O[C@H](CO)[C@@H](O)[C@H](O)[C@H]1O)c1ccc(O)cc1`: the Potency result in assay [1] and in assay [2] was “inactive” throughout.

For the molecule `C=CC(C)(O)CO[C@@H]1O[C@H](CO)[C@@H](O)[C@H](O)[C@H]1O` (some centres undefined), the Potency result in assay [1] and in assay [2] was “inactive” throughout.

In the case of `CC1=CCC2C(C)(CO)CCCC2(CO)C1CO` (centres undefined), the Potency in assay [1] and in assay [2] was 15.8 µM (active) each time.

With `COc1cc(C2Oc3c(OC)cc(/C=C/C(=O)OC[C@H]4O[C@@H](OC(C)(C)C(=O)O)[C@H](O)[C@@H](O)[C@@H]4O)cc3C2CO)ccc1O` (some centres undefined), the Potency result in assay [1] and in assay [2] was “inactive” throughout.

For `CC(C)C1=CC2=CCC3[C@](C)(CCC[C@@]3(C)C(=O)O)C2CC1O` (some centres undefined), the Potency result in assay [1] and in assay [2] was “inactive” in each case.

`COc1ccccc1-n1c(SCC(=O)Nc2nc3ccc(C)cc3s2)nc2c(c1=O)SCC2`: the Potency entry in assay [1] and in assay [2] was “inactive” each time.

For `O=C(NCc1ccc(OC(F)(F)F)cc1)C1c2ccccc2C(=O)N1C1CCOCC1` (centres undefined), the Potency result in assay [1] and in assay [2] was “inactive” in each case.

Turning to `CC(=O)OC[C@@]12[C@H](O)C[C@]3(C)C(=CCC4[C@@]5(C)CC[C@H](O[C@@H]6O[C@H](C(=O)O)[C@@H](O[C@@H]7O[C@H](CO)[C@@H](O)[C@H](O)[C@H]7O)[C@H](O)[C@H]6O[C@@H]6O[C@H](CO)[C@@H](O)[C@H](O)[C@H]6O)[C@](C)(CO)C5CC[C@]43C)[C@@H]1CC(C)(C)[C@@H](OC(C)=O)[C@@H]2O` (some centres undefined), the Potency result in assay [1] and in assay [2] was “inactive” in each case.

On to `CC(C)C(C(=O)N1CCCC1C(=O)O)N(C)C(=O)C(O)Cc1ccccc1` (centres undefined) (H-[PhLac]-[NMeV]-Pro-OH; configuration not given here), for which the Potency result in assay [1] and in assay [2] was “inactive” in each case.

As for `CC1(C)CCC[C@@]2(C)[C@H]1[C@H](O)C=C1COC(=O)[C@@]12O`, the Potency entry in assay [1] and in assay [2] was “inactive” in each case.

Consider `C=C1C[C@]23C[C@H]1CC[C@H]2[C@@]12C=C[C@H](O)[C@@](C)(C(=O)O1)[C@H]2[C@@H]3C(=O)O`, for which the Potency entry in assay [1] and in assay [2] was “inactive” throughout.

Regarding `c1ccc(Cc2ncc3c(n2)CCNCC3)cc1`, the Potency result in assay [1] and in assay [2] was “inactive” throughout.

Consider `CC(C)NC[C@H](O)COc1ccc(CCOCC2CC2)cc1`, for which the Potency entry in assay [1] and in assay [2] was “inactive” each time.

Consider `Cc1cc(N2CCCCC2)nc2ccccc12`, for which the Potency entry in assay [1] and in assay [2] was “inactive” in each case.

`CCN(c1cc(C#CCN2CCOCC2)cc(C(=O)NCc2c(C)cc(C)[nH]c2=O)c1C)C1CCC(N(C)CCOC)CC1` (centres undefined): the Potency result in assay [1] and in assay [2] was “inactive” in each case.

Take `C[C@@H](O)[C@H](N)C(=O)N1CCC[C@H]1C(=O)N1CCC[C@H]1C(=O)N[C@H](C(N)=O)[C@@H](C)O` (H-TPPT-NH2): the activity change, negative = inhibition in assay [1] is -7.3% [at 19.1 µM]; in assay [2] it was 20.4% [at 10.7 µM].

Take `COC(=O)[C@@]1(C)CC[C@]2(C(=O)O[C@@H]3O[C@H](CO)[C@@H](O)[C@H](O)[C@H]3O)CC[C@]3(C)C(=CCC4[C@@]5(C)CC[C@H](O[C@@H]6O[C@H](C(=O)O)[C@@H](O)[C@H](O)[C@H]6O)C(C)(C)C5CC[C@]43C)[C@@H]2C1` (some centres undefined): the Potency result in assay [1] and in assay [2] was “inactive” in each case.

For the molecule `CC(=O)N1CCN(NC(=O)c2ccc(F)cc2)CC1`, the Potency entry in assay [1] and in assay [2] was “inactive” each time.
